# Reference: PubChem BioAssay (EPA / NIEHS)
# Active and inactive are the calls of the source. How the source made its calls: active means hit-call score of the fitted dose curve at least 0.9, where 1 is the maximum; inactive means score below 0.9.
# Assay: ATG_NFI_CIS: Attagene CIS-FACTORIAL HepG2 Assay for human Nuclear Factor I (NFI) (AID 2282989)
# Conditions: HepG2 cis-regulatory reporter, NFI response element transcription; actives raise or lower the signal
# Experimental: ATG_CIS is a cell-based, multiplexed-readout assay that uses HepG2, a human liver cell line, with measurements taken at 24 hours after chemical dosing in a 24-well plate.ATG_NFI_CIS is one of 52 assay component(s) measured or calculated from the ATG_CIS assay. It is designed to make measurements of mRNA induction, a form of inducible reporter, as detected with fluorescence intensity signals by Reverse transcription polymerase chain reaction (RT-PCR) and Capillary electrophoresis technology.Data from the assay component ATG_NFI_CIS was analyzed into 1 assay endpoint. This assay endpoint, ATG_NFI_CIS, was analyzed with bidirectional fitting relative to DMSO as the negative control and baseline of activity. Using a type of inducible reporter, measures of mRNA for gain or loss-of-signal activity can be used to understand the reporter gene at the transcription factor-level as they relate to the gene NFIA. Furthermore, this assay endpoint can be referred to as a primary readout, because this assay has produced multiple assay endpoints where this one serves a reporter gene function. To generalize the intended target to other relatable targets, this assay endpoint is annotated to the dna binding intended target family, where the subfamily is nuclear factor I.
# Human liver HepG2 cells are transiently transfected with multiple reporter transcription units (MRTUs) in 6-well plates using FuGene 6 reagent (Roche; 3 ml FuGene/1 mg DNA). The MRTU constructs are regulated by a cis-regulating element (promoter). […] A major difference between the CIS and TRANS system is that in CIS activities of endogenous TFs are measured, whereas the TRANS assay evaluates changes in activities of exogenous, chimeric NR-Gal4 proteins. […] At the end of 24 hour incubation, total RNA was isolated using TriZol reagent (Invitrogen). The isolated RNA is then reverse-transcribed using oligo(dT) primer and Mo-MLV reverse transcriptase (Invitrogen) with DNAse I (Ambion) treatment for 30 min. The one-tenth of the produced cDNA was amplified by PCR using Taq DNA polymerase (Invitrogen) and two reporter sequence-specific primers. The PCR products were fluorescently labeled by primer extension with 6-arboxyfluorescein (6-FAM) 5'-labeled reporter sequence-specific primer (2 min at 95 C, 20 s at 68 C and 10 min at 72 C) and these products were digested with 5U of HpaI (New England Biolabs) for 2h at 37 C. The fragments were purified using Qiaquick PCR columns (Qiagen), analyzed on an ABI 3130xL genetic analyzer (Applied Biosystems) with peak positions identified by using a set of X-rhodamine (ROX)-labeled MapMarker1000 molecular weight standards (BioVentures). The raw capillary electrophoresis data was processed using Attagraph software (Attagene).
SMILES,outcome,AC50
CCO/C=C1\N=C(c2ccccc2)OC1=O,inactive,
N#Cc1ccc(CC(=O)c2cccc(C(F)(F)F)c2)cc1,,188 µM (active)
Brc1ccc(Br)c(Br)c1,inactive,
CCCCCCOCCOCCO,inactive,
COc1ccc(OC)c(N=Nc2c(O)ccc3ccccc23)c1,inactive,
CC(C)Nc1nc(N)nc(Cl)n1,inactive,
CC1C2CC(CC2C2CCCC(O)C2)C1(C)C (stereo not given),inactive,
FC(F)(F)COCC(F)(F)F,inactive,
COc1ccc(N)c([N+](=O)[O-])c1,inactive,
C=C1C[C@]23C[C@@]1(O)CC[C@H]2[C@@]12C=C[C@H](O)[C@@](C)(C(=O)O1)[C@H]2[C@@H]3C(=O)O,inactive,
CCCCCCC(O)CCCCCCCCCCC(=O)O (stereo not given),inactive,
CC1(C)C(=O)N(Cl)C(=O)N1Br,inactive,
COc1ccc(N=Nc2cc(C)c(N=Nc3ccc(S(=O)(=O)O)cc3)cc2OC)cc1,,149 µM (active)
CCc1ccc(O)cc1,inactive,
[O-]n1ccccc1=S.[O-]n1ccccc1=S.[Zn+2],inactive,
CCCC[O][Al]([O]CCCC)[O]CCCC,inactive,
CCCC(C)=O,inactive,
Cc1ncc[nH]1,inactive,
CCOc1ccc(NC(=O)CC(C)O)cc1 (stereo not given),inactive,
CC(=O)NCCO,inactive,

SMILES,outcome,AC50
Cc1cc(C)nc(NS(=O)(=O)c2ccc(N)cc2)n1,inactive,
CCOCCOCCOCC,inactive,
CS(=O)(=O)c1ccc(Cl)cc1,inactive,
CN(C)CCOc1ccc(/C(=C(/CCCl)c2ccccc2)c2ccccc2)cc1,inactive,
CCC(C)=O,inactive,
C#CC(C)N(C)C(=O)Nc1ccc(Cl)cc1 (stereo not given),inactive,
C=C(C)CNCC,inactive,
CCCCCCCCCC(=O)OC,inactive,
CCCCCC(=O)CC,inactive,
C1CCOC1,inactive,
O=C1OC2(c3ccccc31)c1ccc(O)c(Br)c1Oc1c2ccc(O)c1Br,inactive,
CC1=CC[C@@]23C[C@@H]1C(C)(C)[C@@H]2CC[C@H]3C,inactive,
C=CC(C)C#N (stereo not given),inactive,
CC(C)(C)C1=CC(=O)C(C(C)(C)C)=CC1=O,inactive,
CCC(C)S (stereo not given),inactive,
Cc1ccc(N)c(S(=O)(=O)O)c1,inactive,
Oc1ccc2cc(SSc3ccc4cc(O)ccc4c3)ccc2c1,,34.1 µM (active)
CCCCC(CC)(CO)CO,inactive,
CCOC(=O)c1ccc(N)cc1,inactive,
O=C1OC(=O)c2c(Br)c(Br)c(Br)c(Br)c21,inactive,
